High-throughput results deposited in PubChem BioAssay by National Center for Advancing Translational Sciences (NCATS).
This is a sample that favours compounds with a hit; in the whole collection about 8.3% have one here.
FMDV antiviral: High Throughput Screening for Foot and Mouth Disease Virus Antivirals | FMDV antiviral cell-based qHTS | Potency, µM (top dose mostly 57.9 µM), for the others: at the top dose activity change, negative = inhibition, most hits filed as inhibitors | 1.2% of 410,000 active; calls by dose curve; tested in HEK293T cells; note: read-out not given here; potency is the fitted concentration of half-maximal effect; nearly all actives have a fitted effect of over 45% in size
LASV entry inh: qHTS for Inhibitors of binding or entry into cells for Lassa Virus; Lassa virus pseudotype entry inhibition, cell reporter; Potency, µM (top dose mostly 37.9 µM), inactives show top-dose activity change, negative = inhibition, usual class: inhibitors; 1.2% of 300,000 active; AID 540256, 2011; calls by dose curve; tested in HEK293 cells; note: potency is the fitted concentration of half-maximal effect; nearly all actives have a fitted effect of over 50% in size
FBPA Giardia inh: qHTS Assay for Inhibitors of Fructose-1,6-bisphosphate Aldolase from Giardia Lamblia | purified Giardia FBPA | Potency, µM (highest dose often 59.6 µM), for the others: at the highest dose activity, negative = inhibition, actives largely listed as inhibitors | 0.71% of 290,000 active | AID 2451, 2010; note: potency is the fitted concentration of half-maximal effect; nearly all actives have a fitted effect of over 55% in size
Target sequence (A8B2U2 whole entry, looked up): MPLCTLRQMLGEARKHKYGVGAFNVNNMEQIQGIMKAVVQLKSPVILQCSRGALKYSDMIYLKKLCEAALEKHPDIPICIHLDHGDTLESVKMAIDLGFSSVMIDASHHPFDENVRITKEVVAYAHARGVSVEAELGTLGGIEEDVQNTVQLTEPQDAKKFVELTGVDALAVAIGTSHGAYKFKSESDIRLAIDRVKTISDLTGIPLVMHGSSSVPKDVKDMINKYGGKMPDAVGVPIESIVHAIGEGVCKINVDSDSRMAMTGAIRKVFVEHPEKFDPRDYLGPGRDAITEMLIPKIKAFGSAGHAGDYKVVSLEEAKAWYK
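Giardia FBPA (40 nM reagent) was preincubated 10 min at RT with compound (up to 57.5 uM final), then substrate plus GAPDH/TPI/NAD/arsenate coupling system with diaphorase/resazurin was added; resorufin fluorescence (525/598 nm) was read after 20 min.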
HCV inhibitor: qHTS Assay for Inhibitors of Hepatitis C Virus (HCV). Potency, µM (highest dose often 41.8 µM), without a hit: at the top dose activity change, negative = inhibition, hits mostly inhibitors. Huh7.5.1 HCVcc-Cre infection, luciferase reporter, 44 h. 3.4% of 340,000 active; note: potency is the fitted concentration of half-maximal effect
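Reporter virus HCVcc-Cre (~0.5 moi) infects cells exposed to compound; seeding density 1,000 cells/well with 4 h settling beforehand. Luminescence, 15 sec read, taken 44 h post-infection following a 15 min RT substrate incubation.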
HCMV inh: qHTS Assay for inhibitors of the human cytomegalovirus (HCMV); HFF cells, HCMV-luciferase reporter, 72 h; hits give low values; AID 1259415, 2018; activity change, negative = inhibition, % at 57.5 µM; 4.5% of 410,000 active; in the data active = activity change below about -60%; inconclusive = no clear call, values can overlap the other calls; inactive = above about -39%
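Inhibition of viral replication was scored as loss of reporter luminescence in HFFs infected with HCMV-luciferase (MOI 1 PFU/cell) for 72 h; compounds tested at 2 doses, normalized to buffer and Salinomycin controls.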
MARV entry inh: qHTS for inhibitors of binding or entry into cells for Marburg Virus; 1.8% of 300,000 active; Potency, µM (doses to about 37.8 µM), without a hit: top-dose activity change, negative = inhibition, actives largely listed as inhibitors; Marburg virus pseudotyped entry inhibition, cell reporter; calls by dose curve; tested in HEK293 cells; note: potency is the fitted concentration of half-maximal effect
* marks the source's active call; other numbers are inactive results; u = inconclusive; x = no result shown; + = active, no number; [ ] = another dose, or the depositor's remark. Unless noted, calls come from the whole dose curve; as a rule, active = well fitted curve in the direction sought with a large enough effect; inconclusive = small, poorly fitted or top-dose-only effect, or another doubt; inactive = no such curve, though single readings can be large; an effect the other way counts as inactive or inconclusive. % is set by controls: 0 for no effect and ±100 for the full control effect.

SMILES	FMDV antiviral	LASV entry inh	FBPA Giardia inh	HCV inhibitor	HCMV inh	MARV entry inh
CCN1CCN(c2ccc(NC(=O)c3ccc4c(c3)OCO4)cc2)CC1	34%	19%	-11%	16%	99	u
C[C@@H]1CN(Cc2ccc3c(c2)CN(C(=O)CN2CCOc4ccccc4C2)CCO3)C[C@H](C)O1	-7%	x	x	x	x	x
CCOc1cc(/C=C2\CCC/C(=C\c3cc(Cl)c(O)c(OCC)c3)C2=O)cc(Cl)c1O	16µM*	8.9µM*	-9%	u	-98*	11µM*
COc1ccc([N+](=O)[O-])cc1Nc1c2ccccc2nc2ccccc12	32µM*	x	-2%	u	u	x
CC12C(=O)OC(=O)C1(C)C1CCC2O1 (centres undefined)	u	2.9µM*	-6%	x	x	3.3µM*
COc1ccc(C(=O)Nn2c(SCc3cccc([N+](=O)[O-])c3)nc3ccccc3c2=O)cc1	u	3.3µM*	0%	u	-70*	8.9µM*
COc1ccccc1CN1CCN(Cc2ccc(Cl)cc2)CC1	-26%	1%[46.1 µM]	u	-6%	u	11µM*
Cc1ccc(N2CC(C(=O)N3CCCCC3)CC2=O)cc1C (centres undefined)	5%	x	x	3%	-61*	x
Oc1ccc2ccccc2c1C=NC12CN3CCN(CN(C3)C1)C2	u	-4%	14µM*	10%	-4	-18%
CCOC(=O)c1ccc(NC(=O)c2cnn(-c3ccc(C)cc3C)c2C2CCN(C(=O)OC(C)(C)C)CC2)cc1	0%	-10%[46.1 µM]	x	x	15	x
O=Nc1c(O)ccc2cc(S(=O)(=O)O)ccc12	0%	-11%	x	17%	x	-16%
Cn1nc([N+](=O)[O-])nc1S(C)(=O)=O	u	u	u	10µM*	u	u
CC(=O)N[C@@H](C)c1nc2ccccc2n1CCCN1CCN(c2nc(-c3ccc(C)cc3)cs2)CC1	0%	x	u	3.5µM*	-68*	x
O=[N+]([O-])c1oc2ccc3ccccc3c2c1CCO	-11%	-22%[46.1 µM]	x	u	-102*	u
CC1CCCCN1S(=O)(=O)c1ccc2c(c1)oc(=O)n2CC(=O)Nc1ccc(Cl)cc1 (centres undefined)	-16%	-4%[46.1 µM]	x	x	-8	x
COc1ccc(OC)c(CCNC(=O)c2csc3c2CCCCC3)c1	33%	x	x	x	-62*	u
CCOC(=O)N1CCC(NC(=O)c2cnn(-c3ccc(F)cc3F)c2C2CCN(C(=O)OC(C)(C)C)CC2)CC1	-9%	u	x	x	+	x
CCOC(=O)c1c(C)[nH]c(C(=O)N/N=C/c2cccc(OC)c2)c1C	15%	u	7%	22µM*	-36	u
Cc1ccc(CN(Cc2ccco2)c2cnc(S(C)(=O)=O)nc2C(=O)Nc2ccc(Br)cc2)o1	-8%	8%[46.1 µM]	x	x	5	u
CCOC(=O)N1CCN(S(=O)(=O)c2ccc(C(=O)NNc3nc4c(C)cc(C)cc4s3)cc2)CC1	-16%	u	u	11µM*	-104*	u
COc1cc2c(cc1OC)C1(CCCC1)C(N)=C2C#N	-24%	u	u	3.2µM*	u	u
CC(C)NC(=O)c1cn(C2CCC(NC(=O)C(C)(C)C)CC2)nn1 (centres undefined)	-2%	x	x	x	x	x
Cc1nc2ccccc2n1/N=C/c1ccc([N+](=O)[O-])s1	u	u	0%	4.5µM*	-82*	u
C=CCOc1ccc(CNC(C)(C)CO)cc1OC	11%	-18%	-5%	1%	-10	13%
Clc1ccc(CSc2nnc(Cn3cnc4ccccc43)o2)cc1	u	u	-23%	u	-81*	u
SMILES	FMDV antiviral	LASV entry inh	FBPA Giardia inh	HCV inhibitor	HCMV inh	MARV entry inh
O=C1Cc2cc(CCN3CCN(c4nsc5ccccc45)CC3)c(Cl)cc2N1	x	5.8µM*	-6%	x	x	u
COc1ccc(-c2cc(C(=O)NC(Cc3cc4ccccc4[nH]3)C(=O)O)c(C)o2)cc1OC (centres undefined)	21%	19%	5%	6%	25	3%[46.1 µM]
COc1ccc(/C=C/C2=CC(C)(C)NC(=S)N2)cc1OC	-4%	x	4%	u	u	x
NC(=O)O	x	x	0%	x	x	x
O=C(O)C1NCCN(C(=O)c2ccc3c(ccc4ccccc43)c2)C1C(=O)O (centres undefined)	-12%	x	-20%	x	x	x
COc1ccc(OCC(=O)Nc2ccc(OC)c(S(=O)(=O)N3CCCCC3)c2)cc1	-15%	u	x	10µM*	-25	u
C=CCC1(O)CCOc2ccccc21 (centres undefined)	x	x	4%	x	x	x
Nc1nonc1-c1nc2ccccc2n1Cc1cccc(Cl)c1	-3%	u	x	x	-4	x
Cc1ccc(C(=O)Nc2cccc(S(=O)(=O)N3CCOCC3)c2)cc1[N+](=O)[O-]	-4%	x	-1%	u	u	x
O=C(COc1cccnc1[N+](=O)[O-])N1CCC(Cc2ccccc2)CC1	10%	-4%[46.1 µM]	x	1%	-76*	u
O=C(NC(=S)Nc1ccc(Br)c(Cl)c1)C1CC1	21%	x	x	10µM*	-6	x
CC(C)(C)OC(=O)N[C@H](Cc1ccccc1)C(=O)N1CCC[C@@H]1C(=O)O	-2%	x	6%	13%	-80*	x
Oc1ccc(Cl)cc1-c1cc(-c2ccccc2)n[nH]1	28%	x	-2%	10µM*	47	x
Cc1ccc2nc(Cl)c3cc(C(=O)NC4CCC(C)CC4)sc3c2c1 (centres undefined)	3%	-11%[46.1 µM]	x	x	-20	10%[46.1 µM]
CCn1c(=O)n(-c2ccc(F)cc2)c(=O)c2sc3ccccc3c21	-12%	1%[46.1 µM]	x	x	3	3%[46.1 µM]
CSC1=NC=C(C#N)C2=NC(c3c(Cl)cccc3Cl)NN12 (centres undefined)	40µM*	x	x	x	x	x
CCCCN(CCCC)CCCNC(=O)c1cc(-c2ccc(Cl)s2)nc2ccccc12	-22%	16%[46.1 µM]	x	x	-21	u
CCn1c(C)nc2cc(C(=O)N/N=C/c3cccc(OC)c3O)ccc21	5%	u	8%	u	-15	u
O=C(c1cccs1)N1CCC(C(=O)N2CCN(Cc3ccc4c(c3)OCO4)CC2)CC1	u	-3%	-2%	-15%	u	u
CC1=C(C(=O)Nc2ccccc2)C(c2ccccn2)n2nc(SCc3ccccc3)nc2N1 (centres undefined)	-2%	u	x	x	-11	u
Cc1cccc(N2CCN(CCCNC(=O)C3CCCN(c4ncnc5c4nc4n5CCCCC4)C3)CC2C)c1 (centres undefined)	u	u	4%	u	u	11µM*
O=C(NC(=S)Nc1ccc(N2CCOCC2)cc1)c1ccc2c(c1)OCCO2	-29%	u	-2%	7.9µM*	-85*	-18%
